Reference: the supplement of paper PMC12669032

test system: Lactobacillus paracasei; test: growth AUC relative to DMSO control (median of replicates) (fraction); higher = more growth (less inhibition), active = hit call of the paper; details: 20 µM; 24 h;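 active = AUC reduced over 20% with Padj below 0.05 in at least 2 of 3 replicates; inactive = otherwise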
Method in brief: (§1)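 Each value is the median of three biological replicates, grown on separate days, of a gut bacterial monoculture incubated anaerobically at 37 °C in mGAM with 20 µM compound (1% DMSO). Cultures started at OD600 0.05 and were read at OD600 hourly for 24 h, with the minimum OD set to 0. Area under the growth curve was normalised to the plate median of solvent-only wells, or to row and column medians on the industrial chemical plate.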

Growth AUC, inactive:
N#Cc1ccc(CC(=NNC(=O)Nc2ccc(OC(F)(F)F)cc2)c2cccc(C(F)(F)F)c2)cc1 (mixture of isomers) 0.959
COC(=O)C(C)Oc1ccc(Cl)cc1Cl (stereo not drawn) 1.01
CC(C)N(C(=O)C(=O)O)c1ccccc1 1.02
c1ccc(CNc2ncnc3nc[nH]c23)cc1 1.03
C=CCc1ccc(O)c(OC)c1 0.957
CCCCOC(=O)COc1ccc(Cl)cc1Cl 0.839
CC(Oc1ccc(Cl)cc1Cl)C(=O)NC(C)(C#N)C(C)C (stereo not drawn) 0.997
Cc1cccc(C)c1N(CC(=O)O)C(=O)CS(=O)(=O)[O-].[Na+] 0.928
c1ccc2cc3ccccc3cc2c1 0.923
Cn1cc(C(=O)Nc2ccc(F)cc2-c2ccc(Cl)c(Cl)c2)c(C(F)F)n1 0.968
O=c1cccc2n1CCn1c-2cccc1=O 1.02
CCCCCCC(C)OC(=O)COc1nc(F)c(Cl)c(N)c1Cl (stereo not drawn) 0.942
Cc1[nH]n(C)c(=O)c1C(=O)c1ccc(C(F)(F)F)cc1S(C)(=O)=O 1.03
COC(=O)[C@@H](C)Oc1ccc(Oc2ncc(C(F)(F)F)cc2Cl)cc1 1.04
CC(C)OC(=O)N[C@H](C(=O)N[C@H](C)c1nc2ccc(F)cc2s1)C(C)C 1.03
CC1=C(C(=O)Nc2ccccc2)CCCO1 1.03
CCOCCOC(=O)C(C)Oc1ccc(Oc2ncc(C(F)(F)F)cc2Cl)cc1 (stereo not drawn) 1.02
NS(=O)(=O)[O-].[NH4+] 0.997
CCOC(=O)CSc1nc(C(C)(C)C)nn1C(=O)N(C)C 0.956
CCc1cccc(C)c1NC(=O)CS(=O)(=O)[O-].[Na+] 0.949
ClC(COCC(Cl)C(Cl)(Cl)Cl)C(Cl)(Cl)Cl (stereo not drawn) 1.08
CCC(C)c1cc([N+](=O)[O-])cc([N+](=O)[O-])c1OC(=O)OC(C)C (stereo not drawn) 0.951
CC(C)(CO)C(O)(CCc1ccc(Cl)cc1)Cn1cncn1 (stereo not drawn) 1.04
CC(C)(C)C(=O)C(Oc1ccc(Cl)cc1)n1ccnc1 (stereo not drawn) 0.971
CC(C)(NC(=O)C(Br)C(C)(C)C)c1ccccc1 (stereo not drawn) 0.895
COc1cc(OC)nc(NC(=O)NS(=O)(=O)c2c(Cl)nc3ccccn23)n1 1.11
CCc1ccc(O)cc1 0.84
CCOc1nc(F)cc2nc(S(=O)(=O)Nc3c(Cl)cccc3C(=O)OC)nn12 1.06
CCOCCc1ccc(OCCNc2ncnc(CC)c2Cl)c(C)c1C 0.929
CCOC(=O)[C@@H](C)Oc1ccc(Oc2cnc3cc(Cl)ccc3n2)cc1 0.917
Cc1cccc(C)c1N(C(=O)CCl)C1CCOC1=O (stereo not drawn) 1.01
Cc1[nH]oc(=O)c1N=Nc1ccccc1Cl 0.955
CCCOc1nc2ccc(I)cc2c(=O)n1CCC 0.976
CCOCOc1ccc(C(=O)Nc2cccc(Cl)c2Cl)cc1 0.985
COc1ccc(Oc2ccc(NC(=O)N(C)C)cc2)cc1 1.01
COCCN(C(=O)CO)c1c(C)cccc1C(=O)O 0.996
C/C=C/C=C/CCCCCCCO 0.984
CCOC(=O)C(C)Oc1ccc(Oc2nc3ccc(Cl)cc3o2)cc1 (racemic) 0.97

Growth AUC, active:
O.O=C(Nc1ccc([N+](=O)[O-])cc1Cl)c1cc(Cl)ccc1O 0.3

test system: Odoribacter splanchnicus; test: as above; details: 20 µM; 24 h
Method in brief: as §1

Growth AUC, inactive:
N#Cc1ccc(CC(=NNC(=O)Nc2ccc(OC(F)(F)F)cc2)c2cccc(C(F)(F)F)c2)cc1 (mixture of isomers) 1.02
COC(=O)C(C)Oc1ccc(Cl)cc1Cl (stereo not drawn) 1.11
CC(C)N(C(=O)C(=O)O)c1ccccc1 1.05
c1ccc(CNc2ncnc3nc[nH]c23)cc1 1.03
C=CCc1ccc(O)c(OC)c1 0.96
CCCCOC(=O)COc1ccc(Cl)cc1Cl 0.946
CC(Oc1ccc(Cl)cc1Cl)C(=O)NC(C)(C#N)C(C)C (stereo not drawn) 0.838
Cc1cccc(C)c1N(CC(=O)O)C(=O)CS(=O)(=O)[O-].[Na+] 1.01
c1ccc2cc3ccccc3cc2c1 0.999
Cn1cc(C(=O)Nc2ccc(F)cc2-c2ccc(Cl)c(Cl)c2)c(C(F)F)n1 0.865
O=c1cccc2n1CCn1c-2cccc1=O 0.982
CCCCCCC(C)OC(=O)COc1nc(F)c(Cl)c(N)c1Cl (stereo not drawn) 1.04
Cc1[nH]n(C)c(=O)c1C(=O)c1ccc(C(F)(F)F)cc1S(C)(=O)=O 1.02
COC(=O)[C@@H](C)Oc1ccc(Oc2ncc(C(F)(F)F)cc2Cl)cc1 0.946
CC(C)OC(=O)N[C@H](C(=O)N[C@H](C)c1nc2ccc(F)cc2s1)C(C)C 1.02
CC1=C(C(=O)Nc2ccccc2)CCCO1 1.05
CCOCCOC(=O)C(C)Oc1ccc(Oc2ncc(C(F)(F)F)cc2Cl)cc1 (stereo not drawn) 1.07
NS(=O)(=O)[O-].[NH4+] 0.988
CCOC(=O)CSc1nc(C(C)(C)C)nn1C(=O)N(C)C 0.948
CCc1cccc(C)c1NC(=O)CS(=O)(=O)[O-].[Na+] 1.01
ClC(COCC(Cl)C(Cl)(Cl)Cl)C(Cl)(Cl)Cl (stereo not drawn) 0.971
CCC(C)c1cc([N+](=O)[O-])cc([N+](=O)[O-])c1OC(=O)OC(C)C (stereo not drawn) 1.09
CC(C)(CO)C(O)(CCc1ccc(Cl)cc1)Cn1cncn1 (stereo not drawn) 0.979
CC(C)(C)C(=O)C(Oc1ccc(Cl)cc1)n1ccnc1 (stereo not drawn) 0.994
CC(C)(NC(=O)C(Br)C(C)(C)C)c1ccccc1 (stereo not drawn) 0.983
COc1cc(OC)nc(NC(=O)NS(=O)(=O)c2c(Cl)nc3ccccn23)n1 0.984
CCc1ccc(O)cc1 0.979
CCOc1nc(F)cc2nc(S(=O)(=O)Nc3c(Cl)cccc3C(=O)OC)nn12 1.04
CCOCCc1ccc(OCCNc2ncnc(CC)c2Cl)c(C)c1C 1.01
CCOC(=O)[C@@H](C)Oc1ccc(Oc2cnc3cc(Cl)ccc3n2)cc1 0.984
Cc1cccc(C)c1N(C(=O)CCl)C1CCOC1=O (stereo not drawn) 0.408
Cc1[nH]oc(=O)c1N=Nc1ccccc1Cl 1.06
CCCOc1nc2ccc(I)cc2c(=O)n1CCC 1.05
CCOCOc1ccc(C(=O)Nc2cccc(Cl)c2Cl)cc1 0.975
COc1ccc(Oc2ccc(NC(=O)N(C)C)cc2)cc1 0.974
COCCN(C(=O)CO)c1c(C)cccc1C(=O)O 1
C/C=C/C=C/CCCCCCCO 1.03
CCOC(=O)C(C)Oc1ccc(Oc2nc3ccc(Cl)cc3o2)cc1 (racemic) 1.01

Growth AUC, active:
O.O=C(Nc1ccc([N+](=O)[O-])cc1Cl)c1cc(Cl)ccc1O 0.039
